About 2,100 (0.6%) of roughly 350,000 compounds were called active. About 1% were inconclusive and are not listed.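 Rule for the calls: active = activity change of -60% or lower, but not beyond a set lower limit; inconclusive = change between -60% and -40%, or beyond the set limit; inactive = change above -40%.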 The full list was thinned out, with actives kept by preference.
The compounds below were run against Relaxin receptor 1 (Homo sapiens) (UniProt Q9HBX9) (assay: qHTS Assay for Antagonists of the Relaxin Receptor RXFP1). Settings: HEK293-RXFP1, relaxin-stimulated cAMP HTRF, 30 min; at 57.5 µM; active compounds read low.
Relaxin receptor 1 (Homo sapiens), sequence (Q9HBX9 whole entry, looked up): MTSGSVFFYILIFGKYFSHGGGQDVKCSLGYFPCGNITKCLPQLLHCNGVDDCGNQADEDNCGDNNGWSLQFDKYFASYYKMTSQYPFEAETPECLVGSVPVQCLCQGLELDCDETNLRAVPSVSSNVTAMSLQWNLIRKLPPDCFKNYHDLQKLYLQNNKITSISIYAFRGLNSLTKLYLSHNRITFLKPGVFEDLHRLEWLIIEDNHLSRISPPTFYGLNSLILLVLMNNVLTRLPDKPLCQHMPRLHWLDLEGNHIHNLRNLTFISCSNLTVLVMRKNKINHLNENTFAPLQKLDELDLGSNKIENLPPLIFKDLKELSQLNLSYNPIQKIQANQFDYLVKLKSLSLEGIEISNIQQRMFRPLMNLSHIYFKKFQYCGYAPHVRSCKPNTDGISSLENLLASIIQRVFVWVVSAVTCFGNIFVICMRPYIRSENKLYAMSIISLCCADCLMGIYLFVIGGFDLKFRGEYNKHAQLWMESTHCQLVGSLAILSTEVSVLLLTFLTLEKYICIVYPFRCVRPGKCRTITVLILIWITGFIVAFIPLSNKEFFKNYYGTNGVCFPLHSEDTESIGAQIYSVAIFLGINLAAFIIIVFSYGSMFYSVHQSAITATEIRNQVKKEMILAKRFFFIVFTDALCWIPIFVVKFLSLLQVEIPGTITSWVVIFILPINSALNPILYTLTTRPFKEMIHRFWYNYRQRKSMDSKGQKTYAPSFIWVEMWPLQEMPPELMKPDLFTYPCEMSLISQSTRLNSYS
Source text: The relaxin hormone is involved in the variety of biological functions in normal tissues and diseases. The role of relaxin is well-established in female reproduction and parturition, mammary gland and endometrial development, maintenance of myometrial quiescence during pregnancy. Relaxin signaling through its G protein-coupled receptor (GPCR) RXFP1 results in ECM remodeling through regulation of collagen deposition, cell invasiveness, proliferation and overall tissue homeostasis. […] Recombinant human relaxin (rhRlx) is currently being tested in clinical trials as a protective agent in congestive heart failure, in treating severe preeclampsia, and as an anti-fibrotic agent in various organs. […] Upon relaxin binding RXFP1 activation leads to the activation of adenylate cyclase (AC) via G?s. cAMP will activate PKA, which phosphorylates many signaling proteins. Thus, detection of cAMP increase is an easy and reliable indication of relaxin receptor activation. To screen for antagonists of the relaxin receptor, a HEK293T cell line stably transfected with RXFP1 was used. RXFP1 activation by relaxin in presence of various concentrations of tested compounds was assayed by changes in cAMP levels as detected with a time-resolved fluorescence energy transfer (TR-FRET) cAMP detection kit.
For the primary screening, we used HTRF(R) (Homogenous Time-Resolved Fluorescence) cAMP HiRange assay (Cisbio Bioassays, 62AM6PEJ). Presence of cAMP in the cell lysate disrupts binding between the Cryptate-labeled anti-cAMP and d2-labeled cAMP pair, leading to a decrease in TR-FRET signal. The libraries were screened at two doses (57microM and 11microM), followed by a confirmation of the hits at 7-point serial dilution in the range of final concentrations [57microM - 78nM]. Data were normalized to the controls for basal activity (buffer only) and 100% activity (5 nM porcine relaxin). The EC50 values were determined from concentration-response data modeled with the standard Hill equation. NCGC Assay Protocol Summary: HiHEK (Hawaiian HEK293 LGR7 stably transfected with human RXFP1) were grown in the following media: DMEM+10%FBS+Pen/Strep + Geneticin (1mg/ml). For the assay, the cells were seeded in DMEM+Pen/Strep (with no serum & selective antibiotics) at 2,100 cells/ 3microl/well with MultiDrop Combi dispenser (Thermo Scientific, Logan, UT) onto white tissue culture treated solid bottom1536-well plates (Greiner #789173-F) and allowed to attach/recover overnight at 37 degrees C, 5% CO2. Next, 23nl/well of compound solutions in DMSO were transferred into wells with a pintool (Kalypsis, San Diego, CA). […] EC80 (relaxin at 50pM final concentration) was dispensed to the rest of the plate except columns 1&2 which were used as a negative control (EC0, buffer only), 1microl/well also. The cells were stimulated by relaxin in the presence of compounds for 30 minutes at 37 degrees C, 5% CO2. The detection reagents were prepared individually by dilution in Lysis buffer (supplied with the assay kit) just prior to dispensing. 1microl/well of cAMP-d2 and 1microl/well anti-cAMP-Eu3+-Cryptate antibodies were added simultaneously with BioRAPTR FRDtrade mark Workstation (Beckman Coulter). The plates were incubated at ambient temperature for 30 minutes and, then, FRET signal was read on Envision plate reader (PerkinElmer, Waltham, MA), at wavelengths 340nm (excitation), 615nm & 665nm (emission of donor and acceptor channels respectively).
`Cc1cccc(NC(=O)c2nc(S(=O)(=O)Cc3ccccc3)ncc2Cl)c1` was tested, and the activity change, negative = inhibition was -89.5% (active).
For `CCN(CC)S(=O)(=O)c1nnc(NC(=O)COc2ccccc2Cl)s1`, the activity change, negative = inhibition was -10.5% (inactive).
With `CCCSc1ncc(Cl)c(C(=O)Nc2c(C(=O)Nc3ccccc3)oc3ccccc23)n1` the activity change, negative = inhibition was 4.58% (inactive).
With `c1ccc(CN=C2Nc3ccccc3CS2)nc1` the activity change, negative = inhibition was -70.7% (active).
In the case of `O=C(OCC(O)CO)c1ccccc1Nc1ccnc2c(C(F)(F)F)cccc12` (stereo unspecified), the activity change, negative = inhibition is reported as -23.3% (inactive).
For `Cc1cccc(-n2ncc(C(=O)N3CCC(C)CC3)c2C2CCN(C(=O)OC(C)(C)C)CC2)c1`, the activity change, negative = inhibition was 1.6% (inactive).
With `COC(=O)C(NC(C)=O)(Nc1nc2c(s1)CCCC2)C(F)(F)F` (stereo unspecified) the activity change, negative = inhibition was -2.87% (inactive).
In the case of `Cc1ccc(-c2cc(C(=O)Oc3ccccc3Cl)no2)cc1C`, the activity change, negative = inhibition is reported as -12.2% (inactive).
`COc1ccc(-c2[nH]ncc2/C=N/NC(=O)c2cc(Br)ccc2O)c(OC)c1` was tested, and the activity change, negative = inhibition was -30% (inactive).
`CCn1c(CSc2nc(C)cc(C)n2)nnc1SCC(N)=O` was tested, and the activity change, negative = inhibition was 13.9% (inactive).
For `Cc1cc(NC(=O)CSCC(=O)NC(C)c2ccccc2)no1` (stereo unspecified), the activity change, negative = inhibition was 3.67% (inactive).
`CC(O)COc1ccccc1` (stereo unspecified) was tested, and the activity change, negative = inhibition was 1.89% (inactive).
For `O=C(NC1CC1)c1ccc(-c2ccccc2)cc1`, the activity change, negative = inhibition was -5.32% (inactive).
For `CCN(CC)CCCNC(=O)c1ccc2c(=O)n(Cc3ccc4c(c3)OCO4)c(=S)[nH]c2c1`, the activity change, negative = inhibition was -14.7% (inactive).
For `CCOC(=O)c1c(S(=O)(=O)NCC(=O)Nc2ccc(Cl)c(C(F)(F)F)c2)c(C)n(C)c1C`, the activity change, negative = inhibition was -8.26% (inactive).
With `Cc1ccc(O)c(NC(=O)c2cc(-c3ccc(F)cc3)no2)c1` the activity change, negative = inhibition was -3.02% (inactive).
For `Cc1cc(O)c(C(c2ccccc2)N2CCN(c3ccccc3F)CC2)c(=O)n1Cc1ccco1` (stereo unspecified), the activity change, negative = inhibition was -24.2% (inactive).
`Cc1ccc(CNC(=O)CCC(=O)N2Cc3ccccc3Oc3ncccc32)cc1` was tested, and the activity change, negative = inhibition was 0.223% (inactive).
With `CCOc1ccc(S(=O)(=O)c2cn(Cc3ccccc3)c3ccc(OCC)cc3c2=O)cc1` the activity change, negative = inhibition was -11.7% (inactive).
With `O=C(COc1ccc(Cl)cc1)N(Cc1ccco1)Cc1ccco1` the activity change, negative = inhibition was -34.6% (inactive).
For `COCCCN1CCC(NC(=O)c2cc(Cl)c(N)c3c2OCC3)CC1`, the activity change, negative = inhibition was -9.44% (inactive).
`O=C(COC(=O)c1ccccn1)NNC(=O)c1ccc([N+](=O)[O-])cc1` was tested, and the activity change, negative = inhibition was -74.5% (active).
`COc1ccc(Cl)cc1N(CC(=O)N/N=C/c1ccc(OCC(N)=O)cc1)S(C)(=O)=O` was tested, and the activity change, negative = inhibition was -77.6% (active).
With `O=C(OC12CC3CC(CC(C3)C1)C2)c1ccc(NCc2cc(O)ccc2O)cc1` the activity change, negative = inhibition was -37.9% (inactive).
`Cc1cccc(-n2ncc(C(=O)N3CCN(c4ccc(Cl)cc4)CC3)c2C2CCN(C(=O)OC(C)(C)C)CC2)c1` was tested, and the activity change, negative = inhibition was -19.9% (inactive).
With `Cc1ccc(C(C(=O)NCC2CCCO2)N(C(=O)c2snc(C(N)=O)c2N)c2ccc(C(C)C)cc2)o1` (stereo unspecified) the activity change, negative = inhibition was -74% (active).
`CC(=O)c1ccc(NC(=O)CSc2c(C(C)C)cnc3c2c(=O)n(C)c(=O)n3C)cc1` was tested, and the activity change, negative = inhibition was 3.09% (inactive).
In the case of `COc1cccc(C(c2c(O)cc(C)n(Cc3ccco3)c2=O)N2CCN(c3ccccc3)CC2)c1` (stereo unspecified), the activity change, negative = inhibition is reported as -4.37% (inactive).
In the case of `CCC(CC)C(=O)N1CCN(c2cccc(C)c2C)CC1`, the activity change, negative = inhibition is reported as -5.41% (inactive).
With `Oc1c(Cl)cc(Cl)c(Cl)c1Cc1c(O)c(Cl)cc(Cl)c1Cl` the activity change, negative = inhibition was -62.6% (active).
`CCOC(=O)c1ccc(NC(=O)C2CC(=O)N(c3ccc(C(C)C)cc3)C2)cc1` (stereo unspecified) was tested, and the activity change, negative = inhibition was 4.6% (inactive).
In the case of `O=C(Nc1ccncc1)c1ccccc1[N+](=O)[O-]`, the activity change, negative = inhibition is reported as 11.1% (inactive).
With `COC(=O)c1ccc(NC(=O)c2cnn(-c3ccc(Cl)cc3)c2C2CCN(C(=O)OC(C)(C)C)CC2)cc1` the activity change, negative = inhibition was -12.3% (inactive).
For `O=C(N/N=C/c1ccc(O)c(O)c1)C1c2ccccc2Oc2ccccc21`, the activity change, negative = inhibition was -17.9% (inactive).
For `COc1ccccc1N1CCN(CCCNC(=O)c2cnn(-c3ccccc3Cl)c2C2CCN(C(=O)OC(C)(C)C)CC2)CC1`, the activity change, negative = inhibition was -27.8% (inactive).
For `O=C(OCc1ccccc1)c1ccc(O)cc1`, the activity change, negative = inhibition was 3.77% (inactive).
In the case of `COc1ccc(CCNC(=O)c2ccc3c(c2)nc(C)n3-c2ccc(Br)cc2)cc1OC`, the activity change, negative = inhibition is reported as -27.1% (inactive).
For `Fc1cnc(N2CCOCC2)nc1NCc1ccccc1`, the activity change, negative = inhibition was 11.7% (inactive).
In the case of `COc1cccc(NC(=O)CSc2nnc(-c3cccnc3)o2)c1`, the activity change, negative = inhibition is reported as -83.2% (active).
With `Cc1cccc(NC(=O)Cn2cc(S(=O)(=O)Cc3ccccc3Cl)c3ccccc32)c1` the activity change, negative = inhibition was -19.7% (inactive).
With `COC(=O)Nc1nc2ccc(C(=O)C3CC3)cc2[nH]1` the activity change, negative = inhibition was 14.8% (inactive).
`CCN1CCN(C(c2ccc(C)cc2)c2c(O)cc(C)n(Cc3ccco3)c2=O)CC1` (stereo unspecified) was tested, and the activity change, negative = inhibition was -15.2% (inactive).
`O=C(OCCN1CCOCC1)c1cccnc1Nc1cccc(C(F)(F)F)c1` was tested, and the activity change, negative = inhibition was -38.4% (inactive).
With `CCC(CC)NC(=O)/C=C/c1cccc([N+](=O)[O-])c1` the activity change, negative = inhibition was 5.58% (inactive).
`Cc1ccccc1-n1nnc2c(=O)oc3ccccc3c21` was tested, and the activity change, negative = inhibition was -91.4% (active).
In the case of `COc1cc(Cl)c(NC(=O)CC(C)S(=O)(=O)c2cc3c(cc2C)NC(=O)CO3)c(OC)c1` (stereo unspecified), the activity change, negative = inhibition is reported as 0.439% (inactive).
With `CC(C)c1ccc(C2CC(=O)N3CN(C4CCCCC4)CSC3=C2C#N)cc1` (stereo unspecified) the activity change, negative = inhibition was -4.73% (inactive).
`COc1ccc(Cn2ccn(Cc3cccc(OC)c3)c(=O)c2=O)cc1` was tested, and the activity change, negative = inhibition was 1.35% (inactive).
For `O=C(Nc1ccccc1)c1nnsc1S(=O)(=O)c1ccc(Cl)cc1`, the activity change, negative = inhibition was -68.7% (active).
With `CCC(Sc1nc2n[nH]c(C)c2c(=N)n1-c1ccccc1Cl)C(=O)N(CC)CC` (stereo unspecified) the activity change, negative = inhibition was -33.6% (inactive).
In the case of `O=C(CN1CCN(c2ccc(Cl)cc2)CC1)c1ccccc1`, the activity change, negative = inhibition is reported as 6.85% (inactive).
`Cc1ccc(C2CCN(C(=O)c3cnn(-c4ccccc4Cl)c3C3CCN(C(=O)OC(C)(C)C)CC3)C2)cc1` (stereo unspecified) was tested, and the activity change, negative = inhibition was -70.8% (active).
`Oc1ccc(/C=N/Nc2ccc(C(F)(F)F)cn2)cc1O` was tested, and the activity change, negative = inhibition was -72.1% (active).
`COc1cc(OC)c(OC)cc1/C=C/c1nc2ccccc2c(=O)n1-c1ccc(Br)c(C)c1` was tested, and the activity change, negative = inhibition was -16.8% (inactive).
With `OCCN(Cc1ccccc1)Cc1ccc(Cl)cc1` the activity change, negative = inhibition was -15.6% (inactive).
`CCc1ccc(NC(=O)C2CCCN2S(=O)(=O)c2ccc3nc(-c4ccccc4)[nH]c3c2)cc1` (stereo unspecified) was tested, and the activity change, negative = inhibition was -3.72% (inactive).

— PubChem BioAssay AID1259400 (National Center for Advancing Translational Sciences (NCATS), 2018)
